In PubChem BioAssay AID504850 (National Center for Advancing Translational Sciences (NCATS), 2011):
The campaign covered roughly 2,300 compounds. About 1,200 (52%) were called active. Another 34% or so got no clear call; they are omitted. The set was probably picked from earlier hits. The list shows a part of the results. Unmarked numbers belong to inactive results. Calls follow the shape of the dose curve; as a rule, active = well fitted inhibition curve with a large enough effect; inconclusive = small, poorly fitted or top-dose-only effect, or effect the other way; inactive = no such curve, though single readings can be large or run the other way.
% is scaled to controls: 0 for no effect and ±100 for the full control effect; potency is read from the fitted curve at half-maximal effect.

Test: Confirmation screen for delayed death inhibitors of the malarial parasite plastid, 48 hour incubation; also: nearly all actives have a fitted effect of over 65% in size
Settings: P. falciparum-infected erythrocytes, luciferase growth; series mostly up to 28.7 µM; activity change, negative = inhibition: at the top concentration
Procedure, shortened: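 Single-generation (48 h, 37 C) exposure of integrated firefly luciferase-reporter P. falciparum in red cells, 0.1% parasitemia at 2% hematocrit, Albumax-supplemented RPMI. Falling luciferase signal marks parasite growth inhibition.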
In the case of `COc1ccc(CN2CCC(Oc3ccc(C(=O)NCc4ccccn4)cc3)CC2)c(F)c1`, the Potency was 12.6 µM (active). In the case of `CC(=O)/C=C/c1ccccc1Oc1c(F)c(F)nc(F)c1F`, the Potency was 10 µM (active). For `CC(C)=N/N=C1/NC(=O)C(Cc2ccccc2)S1` (centres undefined), the Potency was 11.2 µM (active). For `NC(=O)C1CCN(CC(=O)Nc2cccc(C(=O)Nc3cccc(C(F)(F)F)c3)c2)CC1`, the Potency was 2 µM (active). In the case of `Cn1c(=O)oc2cc(S(=O)(=O)NCCC(=O)NCc3ccc(F)cc3)ccc21`, the Potency was 15.8 µM (active). With `CN1CC2=Cc3ccccc3OC23Oc2ccccc2C=C3C1` the Potency was 3.98 µM (active). For `O[C@@H]1[C@@H](O)C=C2CCN3Cc4cc5c(cc4[C@H]1C23)OCO5` (some centres undefined), the Potency was 1.58 µM (active). In the case of `C/C(=C\C(=O)OCCCCCCCCC(=O)O)C[C@@H]1OC[C@H](C[C@@H]2O[C@H]2[C@@H](C)[C@H](C)O)[C@@H](O)[C@H]1O`, the Potency was 1.12 µM (active). In the case of `C=CCNC(=S)N/N=C/c1ccc(-c2cc(Cl)ccc2Cl)o1`, the Potency was 12.6 µM (active). In the case of `Cc1c(C(=O)N2CCC(n3nccc3NC(=O)C3CC3)CC2)[nH]c2ccc(Cl)cc12`, the Potency was 11.2 µM (active). With `COc1ccc(C2c3c(ncn(CCN4CCOCC4)c3=N)Oc3ccc4ccccc4c32)cc1OC` (centres undefined) the Potency was 4.47 µM (active). For `COc1ccc(OC)c(NC(=O)c2nc(S(=O)(=O)Cc3ccccc3)ncc2Cl)c1`, the “activity change, negative = inhibition” value was -17.6%. In the case of `COc1ccc(-n2nc(C#N)c(Cl)cc2=O)cc1`, the “activity change, negative = inhibition” value was -9.59%. In the case of `CN(C)c1ccc(O)c2c1CC1CC3[C@@H](N(C)C)C(=O)C(C(N)=O)=C(O)[C@]3(O)C(=O)C1=C2O` (some centres undefined), the Potency was 2.24 µM (active). For `COc1ccc(S(=O)(=O)N2CCC(C(=O)Nc3ccccc3N3CCCCC3)CC2)cc1OC`, the Potency was 11.2 µM (active). In the case of `COc1ccc(N2CCc3c(C)nc4c(OC)cc(OC)cc4c32)c(OC)c1`, the Potency was 11.2 µM (active). For `CC(=O)c1c(C)cc(C)c(CSc2nc(C)cc(=O)[nH]2)c1C`, the “activity change, negative = inhibition” value was -19.7%. With `Cc1ccc(-c2cc(C(=O)N/N=C/c3ccoc3)c3ccccc3n2)cc1` the Potency was 12.6 µM (active). In the case of `COc1ccc2nc3sc(C(=O)NCCN4CCc5ccccc5C4)cc3cc2c1`, the Potency was 8.91 µM (active). For `Cc1cc(NC(=O)CSc2sc3c(O)cc(=O)[nH]c3c2C#N)ccc1Br`, the Potency was 14.1 µM (active). In the case of `Cn1c(CCN2CCCC2)nc2cc(NS(=O)(=O)c3ccccc3)ccc21`, the Potency was 3.55 µM (active). For `CC1=CC(=O)O[C@@H]1[C@@]1(C)C[C@H]2OC(=O)C[C@H]3[C@@H](C)C(=O)C(O)=C1[C@@]23CO`, the “activity change, negative = inhibition” value was -14.3%. For `N#C/C(=C\c1ccccn1)c1ccccn1`, the Potency was 11.2 µM (active). With `Cc1c(CC(=O)N2C[C@H]3C[C@@H](C2)c2cccc(=O)n2C3)c(=O)oc2cc3occ(C(C)(C)C)c3cc12` the Potency was 12.6 µM (active). With `O=C(O)CCCN1C(=O)/C(=C\C(Cl)=C\c2ccccc2)SC1=S` the Potency was 14.1 µM (active). In the case of `O=C(CSc1nc(-c2ccco2)cc(C(F)(F)F)n1)Nc1ccccc1C(F)(F)F`, the Potency was 14.1 µM (active). In the case of `COc1ccccc1-c1cc(C(=O)N/N=C/c2sccc2C)c2ccccc2n1`, the Potency was 3.98 µM (active). With `Cc1cccc(Cn2nc(C(C)(C)C)cc2C(=O)Nc2ccc(F)cc2)c1` the Potency was 4.47 µM (active). In the case of `Cn1cc([N+](=O)[O-])c(C(=O)Nc2ccn(C34CC5CC(CC(C5)C3)C4)n2)n1`, the “activity change, negative = inhibition” value was -7.7%. In the case of `Cc1oc(=O)c(NC(=O)c2ccc(Cl)cc2)cc1C(=O)c1ccccc1`, the “activity change, negative = inhibition” value was -5.78%. With `CCc1nc(Nc2ccncc2)c2oc3ccccc3c2n1` the Potency was 10 µM (active). For `Nc1nonc1-n1nnc(C(=O)N/N=C/c2cccc(Cl)c2)c1-c1ccc2c(c1)OCO2`, the Potency was 0.126 µM (active). For `Cc1ccccc1C(=O)Nc1ccc2c(c1)CCCN2C(=O)c1cccs1`, the Potency was 12.6 µM (active). In the case of `COc1cc(C2Oc3ccccc3C=C2[N+](=O)[O-])cc(OC)c1OC` (centres undefined), the Potency was 14.1 µM (active). With `Cc1cc(=O)n2nc(N3CCCC(C(=O)NCc4ccc(Cl)cc4)C3)sc2n1` (centres undefined) the Potency was 12.6 µM (active). In the case of `CCC1OC(=O)C[C@@H](O)[C@H](C)[C@@H](OC2OC(C)CC(N(C)C)C2O)[C@@H](CC=O)C[C@@H](C)C(=O)/C=C/[C@]2(C)OC2C1C` (some centres undefined), the Potency was 11.2 µM (active). With `CCOC(=O)C(C(=O)OCC)C(Nc1cccc(Br)c1)c1ccccc1` (centres undefined) the Potency was 14.1 µM (active). For `CCOC(=O)c1ccc(Nc2nc(=O)c3cccnc3s2)cc1`, the “activity change, negative = inhibition” value was 8.09%. With `CCN(C(=O)c1cc2c(=O)n3ccccc3nc2n1CCCOC)C1CCCCC1` the Potency was 12.6 µM (active). For `O=C1c2cccc3cc([N+](=O)[O-])cc(c23)C(=O)N1CCN1CCCC1`, the Potency was 10 µM (active). For `O=C(Nc1ccc(N2CCCCC2)c(Cl)c1)c1cccnc1`, the Potency was 11.2 µM (active). For `CCN(CC)S(=O)(=O)c1ccc(C2=NOC3(C2)N(C)c2ccccc2C3(C)C)cc1` (centres undefined), the Potency was 12.6 µM (active). With `N#Cc1cc(S(=O)(=O)c2ccccc2)c(N)[nH]c1=O` the “activity change, negative = inhibition” value was -20.3%. For `CCN(CC)S(=O)(=O)c1cc(NC(=O)C(C)OC(=O)c2[nH]c(C)c(C(C)=O)c2C)ccc1C` (centres undefined), the Potency was 4.47 µM (active). For `CCC(=O)Nc1cccc(C(=O)/C=C/c2cc(Br)ccc2OC)c1`, the Potency was 10 µM (active). For `COc1ccc(-c2cc(CNC(=O)CCl)on2)cc1`, the Potency was 1.58 µM (active). In the case of `CCOc1ccc2nc(C)cc(Nc3cccc([N+](=O)[O-])c3)c2c1`, the Potency was 2 µM (active). For `CCS(=O)(=O)N1Cc2ccccc2CC1C(=O)Nc1cccc(OC)c1` (centres undefined), the “activity change, negative = inhibition” value was -17.3%. With `CN1CCN(C(=O)CCN2C(=O)/C(=C\c3ccc(Cl)cc3)SC2=S)CC1` the “activity change, negative = inhibition” value was -20.3%. For `CCCN1C2=C(C(=O)CCC2)C(c2ccc(O)c(Br)c2)C2=C1CCCC2=O`, the Potency was 12.6 µM (active). For `CCCSc1nc2c(cnn2-c2ccccc2)c(=O)[nH]1`, the “activity change, negative = inhibition” value was 13.4%. For `CC(C)(C)OC(=O)NCCCCCNC(=O)c1[nH]cnc1C(=O)Nc1nccs1`, the Potency was 10 µM (active). In the case of `Cc1ccc(NC(=O)c2nnn(CC(=O)Nc3ccc4c(c3)OCO4)c2N)cc1C`, the “activity change, negative = inhibition” value was -13.9%. With `O=C1c2ccccc2-n2c1nc1ccccc1c2=O` the Potency was 0.708 µM (active). For `Nc1[nH]nc2nc(NCc3ccccc3)c3c(c12)CCN(Cc1ccccc1)C3`, the Potency was 15.8 µM (active). With `CCOC(=O)CC(Nc1nc(N2CCOCC2)nc(N2CCOCC2)n1)c1ccccc1Cl` (centres undefined) the Potency was 6.31 µM (active). In the case of `Cc1cc2nsnc2c(S(=O)(=O)N2CCN(C)CC2)c1C`, the “activity change, negative = inhibition” value was -4.46%. For `CC(=O)O[C@@]12CO[C@@H]1C[C@H](O)[C@@]1(C)C(=O)[C@H](O)C3=C(C)[C@@H](OC(=O)C(O)[C@@H](NC(=O)OC(C)(C)C)c4ccccc4)C[C@@](O)([C@@H](OC(=O)c4ccccc4)[C@H]21)C3(C)C` (some centres undefined), the Potency was 0.141 µM (active). For `COc1cc2c(cc1OC)CN(CC(=O)Nc1ccc(S(=O)(=O)N3CCCC3)cc1)CC2`, the Potency was 15.8 µM (active). In the case of `CCO[C@H]1OC(C(=O)N2CCN(Cc3ccccc3)CC2)=C[C@@H](c2ccc(C(F)(F)F)cc2)[C@@H]1CCCO`, the Potency was 4.47 µM (active). In the case of `COc1ccc(Cn2c(-c3ccccc3)nc3c(c(=O)c4ccccc4n3C)c2=O)cc1`, the Potency was 11.2 µM (active). In the case of `COc1cccc(F)c1C(C[N+](=O)[O-])c1c(N)n(C)c(=O)n(C)c1=O` (centres undefined), the Potency was 5.01 µM (active). For `COC(=O)c1ccc(C2N=C(c3cccs3)CC(c3ccccc3O)N2)cc1` (centres undefined), the Potency was 8.91 µM (active). In the case of `COc1ccccc1-n1c(=S)[nH]c2c(sc(=S)n2-c2ccc(C)cc2C)c1=O`, the Potency was 3.16 µM (active). For `O[C@@H](c1cc(C(F)(F)F)nc2c(C(F)(F)F)cccc12)[C@H]1CCCCN1`, the Potency was 0.178 µM (active). With `COc1ccccc1/C=C/C(=O)/C=C/c1ccccc1O` the Potency was 1.41 µM (active). In the case of `OC(c1cc(-c2ccc(Cl)cc2)nc2ccccc12)C1CCCCN1` (centres undefined), the Potency was 0.282 µM (active). For `Cc1nc(-c2ccccn2)sc1C(=O)Nc1ccc(Cl)c(Cl)c1`, the “activity change, negative = inhibition” value was -8.42%. In the case of `Cc1ccc(S(=O)(=O)N2CCN(C(=O)c3cc(S(=O)(=O)N(C)C)ccc3N3CCCC3)CC2)c(C)c1`, the Potency was 12.6 µM (active). In the case of `C=CCNC(=O)c1oc2ccc(S(=O)(=O)N3CCCCC3)cc2c1C`, the Potency was 14.1 µM (active). With `COc1cccc(C(=O)/C=C/c2ccc(OCC#N)c(OC)c2)c1` the Potency was 10 µM (active). For `Cc1cc(NC(=O)CN2C(=O)NC(c3ccccc3)(c3ccc(C)c(C)c3)C2=O)no1` (centres undefined), the Potency was 14.1 µM (active). With `CCN(CC)C(=O)N1c2ccccc2C=Cc2ccccc21` the Potency was 15.8 µM (active). In the case of `COc1ccc(CCn2c(C(C)C)nc3c(c(=O)c4ccccc4n3C)c2=O)cc1`, the Potency was 11.2 µM (active). For `Cc1cc(C)cc(C(=O)NC(CC(N)=O)c2ccc(NCC3CC3)c([N+](=O)[O-])c2)c1` (centres undefined), the “activity change, negative = inhibition” value was -17.3%. For `CN(C)c1cc[n+](Cc2c(Cl)cccc2Cl)cc1`, the Potency was 2.24 µM (active). With `COCCn1c(=NC(=O)/C=C/c2ccccc2)sc2cc(NC(C)=O)ccc21` the Potency was 10 µM (active). For `N=C(N)c1ccc(OCCCCCOc2ccc(C(=N)N)cc2)cc1`, the Potency was 1 µM (active). For `CC(=O)N1CN(C2CCCC2)Cc2c1sc1c2CCCC1`, the Potency was 14.1 µM (active). For `COc1cccc(Nc2ccc(N3CCCCC3)cc2)c1OC`, the Potency was 6.31 µM (active). In the case of `Cc1c(NC(=S)NC(=O)C(C)(C)C)c(=O)n(-c2ccccc2)n1C`, the “activity change, negative = inhibition” value was 4.84%. For `Cc1cc(C)c2[nH]c(C(=O)N3CCC(n4nccc4NC(=O)C4CC4)CC3)c(C)c2c1`, the Potency was 12.6 µM (active). With `Cc1c(OCC(=O)NCc2cccnc2)ccc2c3c(c(=O)oc12)CCCC3` the Potency was 10 µM (active). In the case of `CN1CCN(C(=O)CCN2C(=O)/C(=C/c3cccc(Br)c3)SC2=S)CC1`, the Potency was 11.2 µM (active).
